For eleven molecules, outcome and Potency results are on record in PubChem BioAssay (Tox21).

Records with an inconclusive call do not appear. Calls of active or inactive are those of the source. Unless noted, calls follow the shape of the dose curve; as a rule, active = well fitted curve in the direction sought with a large enough effect in the repeat runs; inconclusive = weak or mixed curves; inactive = no such curve, though single readings can be large; an effect the other way counts as inactive or inconclusive.

Test [1] is described as follows: qHTS assay to identify small molecule agonists of the vitamin D receptor (VDR) signaling pathway - cell viability counter screen (AID 743224). Also: series mostly up to about 63 µM; nearly all actives have a fitted effect of over 50% in size. A digest of the protocol:
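VDR-bla cells were preincubated 4 h at 37C/5% CO2, then exposed to compounds for 16 h. After the 2 h room-temperature bla FRET read, CellTiter-Glo was added to the same wells and luminescence read after 30 min.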
Background: Quantitative high-throughput screening tests each substance at several concentrations.

Test [2] in a line: qHTS assay to identify small molecule antagonists of the vitamin D receptor (VDR) signaling pathway - cell viability counter screen (AID 743225). Also: nearly all actives have a fitted effect of over 50% in size. In a few lines: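 Cytotoxicity toward the VDR-bla HEK 293T line was scored by ATP-based CellTiter-Glo luminescence, read in the wells already used for the beta-lactamase readout after 16 h compound treatment under 3 nM 1-alpha,25-dihydroxyvitamin D3 stimulation.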

Test [3] is described as follows: qHTS assay to identify small molecule agonists of the NFkB signaling pathway (AID 1159509; active = well fitted curve in the direction sought with a large enough effect in the signal ratio in the repeat runs, not every such curve was filed as active; the % refers to the signal ratio; also: series mostly up to about 61 µM). A digest of the protocol:
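ME-180 NFkB-bla, 2,000 cells/well, overnight plating; cpd pinned in DMSO, 5 h 37 C; B/G FRET substrate 1.5 h RT; ex 405, em 460/530 nm.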

Test [4] is described as follows: qHTS assay to identify small molecule agonists of the NFkB signaling pathway - cell viability counter screen (AID 1159515; calls by dose curve; also: series mostly up to about 61 µM; nearly all actives have a fitted effect of over 55% in size). A digest of the protocol:
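NFkB-bla ME-180 cells, 2,000/well, were plated overnight at 37 C, 5% CO2, then exposed to compounds in DMSO for 5 hr. After the bla FRET read, CellTiter-Glo was added to the same wells; luminescence was read after 30 min at room temperature.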

Test [5] is described as follows: qHTS assay to identify small molecule agonists of the endoplasmic reticulum stress response signaling pathway (AID 1159516; active = well fitted activation curve with a large enough effect in the signal ratio in the repeat runs, not every such curve was filed as active; the % refers to the signal ratio). A digest of the protocol: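 CellSensor ESRE-bla HeLa cells, carrying a beta-lactamase reporter driven by the ER stress response element, were plated overnight and exposed to compounds for 5 hr at 37 C. Reporter activity was read as FRET substrate fluorescence after 2 hr at room temperature.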

A short description of test [6]: qHTS assay to identify small molecule agonists of the endoplasmic reticulum stress response signaling pathway - cell viability counter screen (AID 1159517; calls by dose curve; also: series mostly up to about 61 µM; nearly all actives have a fitted effect of over 50% in size). In a few lines:
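CellTiter-Glo was added to wells already read for beta-lactamase FRET, and luminescence was recorded 30 min later. Cells: ESRE-bla HeLa, 1,500 per well, compound exposure 5 hr at 37 C.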

Test [7] can be described thus: qHTS assay to identify small molecule antagonists of the retinoid-related orphan receptor gamma (ROR-gamma) signaling pathway - cell viability counter screen (AID 1159520). Also: nearly all actives have a fitted effect of over 50% in size. A digest of the protocol:
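Tet-on ROR gamma CHO cells (1,000/well) were plated 4 hr, given compounds in DMSO for 2 hr at 37 C, then induced with 1 uM final doxycycline for 16 hr. Viability was read as ATP by CellTiter-Glo luminescence after 30 min.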

For test [8], the target named is Nuclear receptor ROR-gamma (Homo sapiens) (UniProt P51449). As to the kind of experiment: qHTS assay to identify small molecule antagonists of the retinoid-related orphan receptor gamma (ROR-gamma) signaling pathway (AID 1159521). In a few lines:
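Readout: ONE-Glo luciferase luminescence, 30 min at room temperature. System: Tet-on RORγ CHO, RORE-LUC. Sequence: compound 2 h, doxycycline 1 uM final, 16 h at 37 C.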

Test [9] can be described thus: qHTS assay to identify small molecule agonists of the AP-1 signaling pathway - cell viability counter screen (AID 1159525; calls by dose curve; also: nearly all actives have a fitted effect of over 55% in size). In a few lines:
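ME-180 AP-1-bla, 2500 cells/well, Opti-MEM + 0.5% dialyzed FBS; overnight 37 °C; cpd 15-pt titration, 5 h 37 °C; CellTiter-Glo 30 min RT; luminescence read; normalised to TOAB and DMSO controls.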

A short description of test [10]: qHTS assay to identify small molecule agonists of the AP-1 signaling pathway (AID 1159526; calls by dose curve).
The target in test [11] is Retinoic acid receptor RXR-alpha (Homo sapiens) (UniProt P19793). The test can be described thus: qHTS assay to identify small molecule agonists of the RXR signaling pathway (AID 1159527; calls by dose curve; also: nearly all actives have a fitted effect of over 35% in size). In a few lines: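 Reporter activation is measured as beta-lactamase activity via FRET substrate cleavage (emission 460/530 nm) in HEK 293T cells expressing an RXR-alpha-driven bla construct, following 16 hr compound exposure at 37 C.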

A short description of test [12]: qHTS assay to identify small molecule agonists of the RXR signaling pathway - cell viability counter screen (AID 1159529). In a few lines:
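Tox21 10K compounds were tested for cytotoxicity against GeneBLAzer RXR-alpha HEK 293T cells grown in 2% charcoal-stripped FBS. Exposure lasted 16 hr at 37 C, 5% CO2; viability read by CellTiter-Glo luminescence.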

Test [13] in a line: qHTS assay to identify small molecule antagonists of the retinoid acid receptor (RAR) signaling pathway - cell viability counter screen (AID 1159551). Also: nearly all actives have a fitted effect of over 35% in size. A digest of the protocol: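 C3RL4 cells were seeded overnight at 37 C, then treated with compounds plus 1 uM (final) retinol for 6 h at 37 C. Viability was read as ATP by CellTiter-Glo luminescence after 30 min at room temperature.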

Test [14] in a line: qHTS assay to identify small molecule antagonists of the retinoic acid receptor (RAR) signaling pathway (AID 1159552; also: nearly all actives have a fitted effect of over 50% in size). In a few lines: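 Overnight-plated C3RL4 reporter cells get compound, then retinol to 1 uM final; plates sit 6 hr at 37 C, 5% CO2. A luciferase reagent is added and light output recorded after 30 min at room temperature.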
The nature of test [15]: qHTS assay to identify small molecule agonists of the retinoic acid receptor (RAR) signaling pathway (AID 1159553). Also: potency is read from the fitted curve at half-maximal effect. A digest of the protocol:
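C3RL4 cells carrying a RARE luciferase reporter were plated overnight at 37 C, then exposed to compounds in DMSO for 6 hr at 37 C and 5% CO2. Luminescence was read 30 min after luciferase reagent addition at room temperature.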

Chain of Retinoic acid receptor RXR-alpha (Homo sapiens) (P19793 whole entry, looked up): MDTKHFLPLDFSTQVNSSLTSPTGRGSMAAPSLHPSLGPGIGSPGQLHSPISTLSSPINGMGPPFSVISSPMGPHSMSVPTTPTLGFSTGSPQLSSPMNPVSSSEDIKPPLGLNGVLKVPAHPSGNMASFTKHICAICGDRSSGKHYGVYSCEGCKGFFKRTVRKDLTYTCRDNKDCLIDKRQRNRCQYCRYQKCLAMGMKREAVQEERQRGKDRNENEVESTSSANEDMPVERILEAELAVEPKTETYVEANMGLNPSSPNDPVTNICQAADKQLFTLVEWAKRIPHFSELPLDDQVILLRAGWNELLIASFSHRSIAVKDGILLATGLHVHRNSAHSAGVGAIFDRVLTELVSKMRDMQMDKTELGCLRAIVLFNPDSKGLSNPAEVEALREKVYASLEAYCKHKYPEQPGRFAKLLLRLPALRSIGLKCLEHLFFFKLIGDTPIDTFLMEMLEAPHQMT

In the case of `CC1=CCC2C(C1)C2(C)C` (stereo unspecified), the outcome in [1], in test [2], in test [3], in test [4], in test [5] and in test [6] was inactive. In addition, the call in test [9] was inactive. Also, the Potency result in test [7], in test [8], in test [10], in test [11] and in test [12] was “inactive” each time.

With `CCCc1ccc(N)cc1`, the molecule was classed as inactive in test [1], in test [3], in test [4], in [5], in [6] and in test [9]. In test [13], the molecule was called inactive. Also, the Potency result in test [7], in test [10], in test [11] and in [12] was “inactive” in each case.

`CC(C)c1ccc2oc3nc(N)c(C(=O)O)cc3c(=O)c2c1`: the result in test [1], in test [2], in test [3], in test [4], in test [5] and in test [6] was inactive. For the same molecule, in test [9], the result was inactive. Also, the Potency result in [7], in test [8], in test [10], in test [12] and in [14] was “inactive” throughout. Besides, the Potency in [15] is 2110 nM (active).

Turning to `Oc1ccc2c(c1)OC[C@@H](N1CCC(O)(c3ccc(F)cc3)CC1)[C@H]2O`, the call in [1], in test [2], in test [3], in test [4], in test [5] and in test [6] was inactive. Further, the molecule was called inactive in test [9] and in test [13]. Further, the Potency entry in test [7], in [8], in test [10] and in [14] was “inactive” throughout. Also, the Potency in test [15] was 531 nM (active).

As to `Nc1cc(C(Cl)=C(Cl)Cl)c(S(N)(=O)=O)cc1S(N)(=O)=O`, the outcome in test [1], in test [2], in test [3], in test [4], in [5] and in [6] was inactive. In addition, the call in test [9] and in [13] was inactive. Also, the Potency result in [7], in test [10], in test [11] and in [12] was “inactive” throughout.

As for `COc1ccc2cc(C=O)ccc2c1`, the result in test [1], in test [2], in test [3], in [4], in [5] and in test [6] was inactive. The outcome in [9] and in [13] was inactive. In addition, the Potency entry in test [7], in test [8], in test [10], in test [12], in test [14] and in [15] was “inactive” throughout.

For `CC(=O)NC(Cc1ccccc1)C(=O)O` (stereo unspecified), the outcome in test [1], in [2], in [3], in test [4], in test [5] and in [6] was inactive. The molecule was classed as inactive in test [9] and in [13]. Also, the Potency result in test [7], in [10], in [12], in [14] and in test [15] was “inactive” in each case.

In the case of `CC(C)(O)c1ccccc1`, the molecule was classed as inactive in test [1], in [2], in test [3], in [4], in test [5] and in [6]. Besides, the result in test [9] and in [13] was inactive. For the same molecule, the Potency result in [7], in test [8], in test [10], in [12], in test [14] and in [15] was “inactive” throughout.

As to `NC(N)=NS(=O)(=O)c1ccc(N)cc1`, the molecule was classed as inactive in [1], in [2], in [3], in test [4], in test [5] and in test [6]. Also, the result in test [9] and in test [13] was inactive. In addition, the Potency entry in test [8], in test [10], in test [11] and in test [12] was “inactive” each time.

In the case of `CC12CCC(CC1=O)C2(C)C` (stereo unspecified), the molecule was called inactive in [1], in test [2], in test [3], in [4], in test [5] and in test [6]. Moreover, the call in [9] was inactive. Also, the Potency result in test [7], in test [10], in test [11], in test [12], in test [14] and in [15] was “inactive” in each case.

For `O=C(O)c1cccc(C(=O)O)n1`, the molecule was called inactive in test [1], in test [2], in [3], in test [4], in [5] and in [6]. Further, the result in test [9] and in test [13] was inactive. Besides, the Potency entry in test [7], in [8], in test [10], in [12], in [14] and in [15] was “inactive” each time.
